Inconclusive results are not listed. Entries that show only a call come without a potency. Active and inactive are the calls of the source. The call rests on the fitted dose curve; in most records, active means well fitted activation curve with a large enough effect; inconclusive means small, poorly fitted or top-dose-only effect; inactive means no such curve, though single readings can be large or run the other way.
Potency means the concentration at half of the fitted maximal effect.

Sequence of Relaxin receptor 1 (Homo sapiens) (Q9HBX9 whole entry, looked up): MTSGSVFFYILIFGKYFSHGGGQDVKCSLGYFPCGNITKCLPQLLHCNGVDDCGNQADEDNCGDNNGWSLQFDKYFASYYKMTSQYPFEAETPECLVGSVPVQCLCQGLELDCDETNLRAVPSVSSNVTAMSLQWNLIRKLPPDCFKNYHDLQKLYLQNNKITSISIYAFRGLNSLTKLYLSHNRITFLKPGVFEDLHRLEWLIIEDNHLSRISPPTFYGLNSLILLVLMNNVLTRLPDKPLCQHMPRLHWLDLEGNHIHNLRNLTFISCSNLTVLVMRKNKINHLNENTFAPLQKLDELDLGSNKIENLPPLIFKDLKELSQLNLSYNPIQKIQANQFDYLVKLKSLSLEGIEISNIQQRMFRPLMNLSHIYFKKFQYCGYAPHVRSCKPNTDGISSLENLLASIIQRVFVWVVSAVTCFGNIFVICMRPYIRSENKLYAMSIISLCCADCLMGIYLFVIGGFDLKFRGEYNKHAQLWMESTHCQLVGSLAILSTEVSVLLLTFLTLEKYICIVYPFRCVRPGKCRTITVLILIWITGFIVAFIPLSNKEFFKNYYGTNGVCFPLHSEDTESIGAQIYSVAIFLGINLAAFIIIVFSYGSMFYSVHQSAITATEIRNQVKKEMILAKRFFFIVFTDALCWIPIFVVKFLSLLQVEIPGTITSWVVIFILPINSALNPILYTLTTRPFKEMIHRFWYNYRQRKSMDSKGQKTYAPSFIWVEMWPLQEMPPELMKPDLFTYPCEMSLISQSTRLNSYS

This assay addresses Relaxin receptor 1 (Homo sapiens) (UniProt Q9HBX9). Briefly: qHTS Assay for Agonists of the Relaxin Receptor RXFP1: RXFP1 Hit Validation. Further: nearly all actives have a fitted effect of over 65% in size.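 On activation: cAMP rise lowers the TR-FRET signal in lysed cells with PDE4 inhibitor present.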 The conditions noted are these: HEK293T-RXFP1 cAMP TR-FRET, 30 min; series mostly up to 115 µM. From the text: NIH Chemical Genomics Center [NCGC] NIH Molecular Libraries Probe Production Centers Network [MLPCN] MLPCN Grant: R03 MH085705-01A1 Assay Submitter (PI): Alexander Agoulnik NCGC Assay Overview: The relaxin hormone is involved in the variety of biological functions in normal tissues and diseases. The role of relaxin is well-established in female reproduction and parturition, mammary gland and endometrial development, maintenance of myometrial quiescence during pregnancy. Relaxin signaling through its G protein-coupled receptor (GPCR) RXFP1 results in ECM remodeling through regulation of collagen deposition, cell invasiveness, proliferation and overall tissue homeostasis. […] Recombinant human relaxin (rhRlx) is currently being tested in clinical trials as a protective agent in congestive heart failure, in treating severe preeclampsia, and as an anti-fibrotic agent in systemic sclerosis. Upon relaxin binding RXFP1 activation leads to the activation of adenylate cyclase (AC) via Gs. cAMP will activate PKA, which phosphorylates many signaling proteins. Thus, detection of cAMP increase is an easy and reliable indication of relaxin receptor activation. To screen for agonists of the relaxin receptor, a HEK293T cell line stably transfected with RXFP1 was used. RXFP1 activation was assayed by changes in cAMP levels as detected with a time-resolved fluorescence energy transfer (TR-FRET) cAMP detection kit.
NCGC Assay Protocol Summary: This is a cell-based assay for cAMP second messenger response to screen for agonists of the RXFP1 receptor. The assay was conducted in the presence of a PDE4 inhibitor (Ro 20174). The cells were lysed and the cAMP levels were measured with a TR-FRET cAMP kit. Presence of cAMP in the cell lysate disrupts binding between the cryptate-labeled anti-cAMP and d2-labeled cAMP pair, leading to a decrease in the TR-FRET signal. Data were normalized to the controls for basal activity (buffer only) and 100% activity (29 nM porcine relaxin). The EC50 values were determined from concentration-response data modeled with the standard Hill equation 1536-well assay protocol for the HEK293 RXFP1 cAMP assay: (1) Add 3 ul HEK293 RXFP1 cell culture. 2000 cells/well in DMEM/F12, 10% FBS, 1x Pen/Strep (dispensed offline with MultiDrop Combi). (2) Incubate 16-24 hr at 37C, 5% CO2. (3) Add 1 ul 400uM Ro20174 in DPBS, 0.05% BSA, 0.005% Tween 20. (3) Add 23 nl compounds in DMSO solution. Final concentration was 0.5 - 58 uM. (4) Incubate 30 min at 37C, 5% CO2. (5) Add 1 ul cAMP-d2 in lysis buffer (HTRF cAMP HiRange kit, CisBio). (6) Add 1 ul anti-cAMP antibody-cryptate in lysis buffer (HTRF cAMP HiRange kit, CisBio). (7) Incubate 30 min at room temperature. […] Keywords: relaxin, RXFP1, RXFP2, G-protein coupled receptor, cAMP, agonist, high throughput screening, MLSMR, MLSCN, NIH Roadmap, qHTS and NCGC
On the technique in general: Quantitative high-throughput screening tests each substance at several concentrations.
Take `N#C/C(=C/c1ccc(OCc2ccccc2)cc1)C(=O)NC1CCCCC1`: the Potency result was “inactive”. With `Nc1c(S(=O)(=O)O)cc(NC(=O)c2ccccc2)c2c1C(=O)c1ccccc1C2=O` the entry was “inactive”. As for `O=C(O)CCC(=O)N1CCN(c2nc(-c3ccccc3Cl)c3cc(Br)ccc3n2)CC1`, the Potency entry was “inactive”.

As to `Cc1cccc(C(=O)Nc2ccccc2C(=O)NCc2ccco2)c1`, the Potency entry was “inactive”. As for `CCN(c1ccccc1)S(=O)(=O)c1ccc(OC)c(NC(=O)C2CC(=O)N(Cc3ccccc3)C2)c1` (stereo not given), the entry is “inactive”; as for `O=C(Nc1cccc(C(F)(F)F)c1)c1ccccc1NC(=O)C1CCCCC1`, 11.9 µM (active). In the case of `O=C(Nc1ccccc1C(=O)N1CCN(c2ccccc2)CC1)c1ccco1`, the Potency result was “inactive”. As for `C=CCNc1ncnc2c1ncn2C1OC(CO)C(O)C1O` (stereo not given), the Potency result was “inactive”. As for `CC(C)(C)C(=O)Nc1ccccc1C(=O)NCc1ccco1`, the entry is “inactive”; as for `CC(C)n1c(CN2CCN(C(=O)c3ccco3)CC2)nc2c1c(=O)n(C)c(=O)n2C`, “inactive”; as for `CCNc1nc(NCC)nc(N(C)/N=C/c2ccco2)n1`, “inactive”. As for `Cc1cc2c(SCC(=O)NCC3CCCO3)ncnc2s1` (stereo not given), the entry is “inactive”; as for `Nc1ncnc2c1ncn2[C@@H]1O[C@H](COS(=O)(=O)O)[C@@H](O)[C@H]1O`, 6.9 µM (active); as for `O=C(Nc1ccc(Cl)cc1)Nc1ccccc1Sc1ncc([N+](=O)[O-])s1`, “inactive”.

As to `C=C(C)C(=O)Nc1cccc(C2=NOC3(C2)C[C@@H](C(N)=O)N(C(=O)c2ccc(Cl)cc2)C3)c1` (stereo not given in full), the Potency result is “inactive”. With `CN(C)c1ccc(C(=S)N2CCN(S(=O)(=O)c3ccccc3)CC2)cc1` the entry was “inactive”; with `O=C(OCc1nc2ccsc2c(=O)[nH]1)c1cccc(S(=O)(=O)N2CCOCC2)c1`, 34.6 µM (active). With `CCOC(=O)CNC(=O)CSc1ccc2nnc(-c3cccnc3)n2n1` the entry was “inactive”; with `CCc1cc2c(=O)nc3n(c2s1)Cc1ccccc1/C3=C(/O)c1cccc([N+](=O)[O-])c1`, 5.3 µM (active); with `O=C(Nc1ccccc1C(=O)Nc1ccccc1)c1ccco1`, “inactive”.

Turning to `C=CCSc1nc2c(c(=O)[nH]1)C(C(C)C)C(C#N)=C(N)O2` (stereo not given), the Potency was 27.5 µM (active). On to `Cc1ccc(C(=O)Nc2ccccc2C(N)=O)o1`, for which the Potency entry is “inactive”. For `CC(C)n1cnc2c(N(C)c3cccc(Cl)c3)nc(N(CCO)CCO)nc21`, the Potency entry was “inactive”. As for `Cc1ccc(CN(C)C(=O)c2ccccc2NC(=O)c2ccccc2)o1`, the Potency result is “inactive”. With `Cc1cc(C(=O)COC(=O)Cn2cnc3c2c(=O)n(C)c(=O)n3C)c(C)n1C` the figure was 30.9 µM (active); with `CN(C)c1ccc(NC(=O)C2C3C=CC(C3)C2C(=O)O)cc1` (stereo not given), “inactive”. Consider `COc1ccc(CCn2c(=N)c(C(=O)NCC3CCCO3)cc3c(=O)n4cccc(C)c4nc32)cc1` (stereo not given), for which the Potency entry was “inactive”. For `Cc1cccc(-c2nnc(SCC(=O)NC3CC3)n2C)c1`, the Potency entry is “inactive”.

With `O=C(Nc1ccccc1C(=O)NCCN1CCOCC1)c1ccco1`, the Potency result is “inactive”. With `Cc1cccn2c(=O)c3cc(C(=O)NCCN4CCOCC4)c(=N)n(CCCN4CCOCC4)c3nc12` the entry was “inactive”; with `CCC(=O)Nc1ccc(-n2nnnc2SCC(=O)NNC(=O)c2ccco2)cc1`, “inactive”. With `O=C(Nc1ccccc1C(=O)NCCc1ccc(O)cc1)c1ccco1`, the Potency result was “inactive”. As for `Cc1ccccc1OCC(=O)Nc1sc(C(=O)Nc2cccc(C)c2C)c(C)c1C#N`, the figure is 6.15 µM (active); as for `O=C(CSc1ccc2nnc(-c3ccncc3)n2n1)NCC1CCCO1` (stereo not given), “inactive”; as for `O=C(NC1CCCCCC1)c1cc2c(=O)n3ccccc3nc2s1`, 34.6 µM (active). With `Cc1ccccc1NC(=O)CNc1ccccc1C(=O)NCc1ccco1` the entry was “inactive”; with `COc1ccc(/C=C2/SC(=O)N(CCC(=O)Nc3ccc(C)cc3)C2=O)cc1OC`, “inactive”. With `CCN(CC)c1ccc(S(=O)(=O)N2CCOCC2)cc1NC(=O)CSc1nncn1C` the figure was 12.3 µM (active); with `Cc1cc(C)nc(NS(=O)(=O)c2ccc(NC(=O)c3nn(-c4ccccc4)ccc3=O)cc2)n1`, 24.5 µM (active). With `Cn1c2c(c(=O)n3ncnc13)CCCC2`, the Potency entry was “inactive”.

Values taken from PubChem BioAssay AID489012 (National Center for Advancing Translational Sciences (NCATS), 2010).
